We go through 55 compounds from PubChem BioAssay AID588590 (National Center for Advancing Translational Sciences (NCATS), 2011).

Each structure is given as a SMILES string. Hit rate of the full screen: of about 390,000 compounds, about 4,000 (1%) were called active. Roughly 7% stayed inconclusive and do not appear here. Shown is part of a subset that was picked to be rich in actives. A number with no mark means an inactive call. The call rests on the fitted dose curve; in most records, active means well fitted inhibition curve with a large enough effect; inconclusive means small, poorly fitted or top-dose-only effect, or another doubt; inactive means no such curve, though single readings can be large or run the other way.
Potency means the concentration at half of the fitted maximal effect.

Chain of DNA polymerase iota (Homo sapiens) (Q9UNA4 whole entry, looked up): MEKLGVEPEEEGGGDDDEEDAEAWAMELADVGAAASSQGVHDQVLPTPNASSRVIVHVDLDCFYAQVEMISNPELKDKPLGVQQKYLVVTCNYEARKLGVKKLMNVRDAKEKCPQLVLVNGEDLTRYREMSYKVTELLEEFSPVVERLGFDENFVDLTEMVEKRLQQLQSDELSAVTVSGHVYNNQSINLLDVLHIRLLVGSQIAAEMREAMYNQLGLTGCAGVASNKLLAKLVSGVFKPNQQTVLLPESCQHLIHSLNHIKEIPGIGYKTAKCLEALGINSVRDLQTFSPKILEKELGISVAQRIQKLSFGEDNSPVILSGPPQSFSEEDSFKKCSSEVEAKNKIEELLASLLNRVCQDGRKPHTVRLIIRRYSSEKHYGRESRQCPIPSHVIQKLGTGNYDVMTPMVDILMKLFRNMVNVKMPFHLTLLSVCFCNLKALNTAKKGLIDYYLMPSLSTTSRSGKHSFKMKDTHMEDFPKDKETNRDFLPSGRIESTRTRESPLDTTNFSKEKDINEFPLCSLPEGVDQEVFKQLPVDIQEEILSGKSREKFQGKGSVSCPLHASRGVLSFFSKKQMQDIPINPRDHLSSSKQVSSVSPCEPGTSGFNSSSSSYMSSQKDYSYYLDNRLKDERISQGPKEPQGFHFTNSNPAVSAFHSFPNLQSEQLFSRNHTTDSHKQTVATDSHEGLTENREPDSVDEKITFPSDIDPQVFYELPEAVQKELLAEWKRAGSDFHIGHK

The assay addresses DNA polymerase iota (Homo sapiens) (UniProt Q9UNA4). Briefly: qHTS for Inhibitors of Polymerase Iota. As to conditions: Pol iota fluorescent replication assay, 10 min; series mostly up to 115 µM; activity, negative = inhibition: at the top concentration. The text has this:
DNA polymerases, such as Pol iota, are specifically involved in DNA repair. Pol iota specifically plays an important role in translesion synthesis, where the normal high-fidelity DNA polymerases cannot proceed and DNA synthesis stalls. […] Thus, while pol eta's (and most likely iota's) normal function is to protect humans against the deleterious consequences of DNA damage, under certain conditions they can have deleterious effects on human health. As a consequence, we propose to utilize a high throughput replication assay to identify small molecule inhibitors of pol iota.
In a collaboration between the National Institute of Child Health & Human Development (NICHD) and NIH Chemical Genomics Center, a high-throughput, fluorescent screen was developed to screen the NIH Molecular Libraries Small Molecule Repository (MLSMR). This screen is used to identify inhibitors of pol iota.
NIH Chemical Genomics Center [NCGC]
NIH Molecular Libraries Probe Centers Network [MLPCN]
Assay Submitter (PI): Roger Woodgate, NICHD)
Three microliters of reagents (buffer in column 3 and 4 as negative control and 10 nM Pol iota in columns 1, 2, and 5-48) will be dispensed into 1,536-well black solid-bottomed plate. Compounds (23 nL) will be transferred via Kalypsys pin tool equipped with 1536-pin array. The plates will then be incubated for 15 min at room temperature, and 1 µL substrate (50 nM final concentration) will be added to start the reaction and kinetically read twice at 0 min and 10 min on the Viewlux reader.
In the case of `CC(=O)c1c(O)c(C)c(O)c(Cc2c(O)c3c(c(C(=O)/C=C/c4ccccc4)c2O)OC(C)(C)C=C3)c1O`, the Potency was 50.1 µM (active).
For the compound `S=C(Nc1ccc(Br)cc1Cl)N1CCC2(CC1)OCCO2`, the “activity, negative = inhibition” value is 56.3%.
In the case of `O=c1c2ccccc2nc(/C=C/c2ccco2)n1-c1ccccc1O`, the Potency is 44.7 µM (active).
Take `O=C1CC(=O)N(Cc2ccccc2)C(=O)N1CCCCCCN1C(=O)CC(=O)N(Cc2ccccc2)C1=O`: the Potency is 17.8 µM (active).
Same read-out and setting: the same measure for `N#Cc1c(Cl)c(Cl)c(Cl)c(C#N)c1Cl`: 1.58 µM (active).
Take `O=C1C=C(NS(=O)(=O)c2ccccc2)C(=O)c2ccccc21`: the “activity, negative = inhibition” value was 37.4%.
With `COc1cc(C2c3cc4c(cc3C(O)C3COC(=O)C23)OCO4)cc(OC)c1OC` (stereo not given), the Potency entry was “inactive”.
`CCOc1ccc(C(NC(=O)c2cc(OC)c(OC)c(OC)c2)c2cc(Cl)c3cccnc3c2O)cc1` (stereo not given): the “activity, negative = inhibition” value is 18.7%.
Turning to `Cc1ccc(NC(=O)CN(C)CC(=O)Nc2cccc(F)c2)cc1[N+](=O)[O-]`, the “activity, negative = inhibition” value was 54.2%.
The same measure, in the same setting: under `O=C(c1ccccc1[N+](=O)[O-])N1CCC2(CC1)OCCO2` stands 58.5%.
As to `CC(=O)NBr`, the “activity, negative = inhibition” value is -4.33% [at 58.9 µM].
In the case of `Cc1ncoc1C(=O)NCCC(c1ccccc1)c1ccccc1`, the “activity, negative = inhibition” value was 63.3%.
Turning to `CC(C)N1C(=S)SC(C)(C)C1n1oc(=O)n(-c2ccc(Cl)c(Cl)c2)c1=O` (stereo not given), the “activity, negative = inhibition” value is 24%.
For the compound `COc1ccc(N2C(=O)/C(=C/c3ccco3)C(=O)NC2=S)cc1`, the Potency was 4.47 µM (active).
In the case of `CC[C@H]1CN2CCc3cc(OC)c(OC)cc3[C@@H]2C[C@@H]1C[C@H]1NCCc2cc(OC)c(OC)cc21`, the Potency entry is “inactive”.
In the case of `Cc1cc(/C=C2/C(=O)NC(=O)N(Cc3ccco3)C2=O)c(C)n1-c1ccc(C(=O)O)cc1`, the Potency is 14.1 µM (active).
As for `O=C(CN1CCCC1=O)NCCc1ccccc1`, the “activity, negative = inhibition” value was -3.26%.
Take `O=C(O)c1cc[c]([Sb](=[O])([OH])[OH])cc1[N+](=O)[O-]`: the Potency was 1 µM (active).
Take `O=S(=O)(Nc1ccc2[nH]ncc2c1)c1ccccc1Cl`: the “activity, negative = inhibition” value is 37.5%.
As for `CCOCCCNC(=O)c1c(NC(=O)c2nc(SC)ncc2Cl)sc2c1CCCC2`, the “activity, negative = inhibition” value was 17.5%.
On the same count and under the same terms, the same measure for `Cn1cc(/C=C/c2nc3ccccc3c(=O)n2-c2ccccc2)c2ccccc21`: 43.9%.
For `CC1=NNC(=O)C1Cc1c(Cl)cccc1Cl` (stereo not given), the “activity, negative = inhibition” value was 59.1%.
As to `O=P1(Oc2ccccc2)CC(O)C(O)C(COCc2ccccc2)O1` (stereo not given), the “activity, negative = inhibition” value was 26.2%.
As to `CCOC(=O)c1ccc(N2C(=O)c3[nH]nc(-c4ccccc4)c3C2c2ccc(C(C)C)cc2)cc1` (stereo not given), the “activity, negative = inhibition” value is 31.9%.
For the compound `O=C(O)/C=C/c1ccc2c(c1)OCO2`, the “activity, negative = inhibition” value is -23.3%.
Turning to `CC(C)(C)c1ccc(C(=O)NCc2ccco2)cc1`, the “activity, negative = inhibition” value was 37.6%.
On to `O=[N+]([O-])c1ccc(Cl)c(Cl)c1`, for which the “activity, negative = inhibition” value is 1.03%.
As for `CCOC(=O)c1ncn2c1[C@@H]1CCCN1C(=O)c1cc(OC)ccc1-2`, the “activity, negative = inhibition” value is 0.794% [at 58.9 µM].
As for `CC(CCn1cccn1)NC(=O)CCc1nnc(CCc2ccccc2)o1` (stereo not given), the “activity, negative = inhibition” value is 67.6%.
With `Cc1ccccc1NC(=O)c1c(NC(=O)c2ccccc2F)sc2c1CCC(C)C2` (stereo not given), the “activity, negative = inhibition” value was 20%.
Regarding `Cc1ccc(C)c(NS(=O)(=O)c2ccc(OCC(=O)NCc3cccnc3)cc2)c1`, the “activity, negative = inhibition” value was 9.55%.
For `CCOC(=O)C(NS(=O)(=O)c1ccc(C)cc1)(C(F)(F)F)P(=O)(OCC(C)C)OCC(C)C` (stereo not given), the “activity, negative = inhibition” value is 34.1%.
Consider `O=C(Oc1ccc2c(c1)CCC2)N1CCOCC1`, for which the “activity, negative = inhibition” value is 35.3%.
Consider `CCCCOP(=O)(c1ccc(N(C)C)cc1)C(O)c1cc(OC)ccc1OC` (stereo not given), for which the “activity, negative = inhibition” value was 59.2%.
Turning to `CO[C@H]1[C@@H](O)[C@@H](C)O[C@H](O[C@H]2[C@H](Oc3cccc4c(O)c5c(=O)oc6ccc(C)c7c(=O)oc(c34)c5c67)O[C@H](C)[C@H](O)[C@@H]2O)[C@@H]1O`, the Potency was 20 µM (active).
For `O=C1NC(=O)N(Cc2ccco2)C(=O)/C1=C\c1ccc(-c2ccc(F)cc2)o1`, the Potency is 11.2 µM (active).
Turning to `O=C1NC(=O)N(Cc2ccco2)C(=O)/C1=C\c1cccn1CCOc1ccccc1`, the Potency was 22.4 µM (active).
Regarding `O=c1[nH]c(=S)[nH]c(O)c1/C=C1\C=Nc2ccccc21`, the “activity, negative = inhibition” value is 60.1%.
For the compound `CCOP(=O)(OCC)C(Nc1cccc(C)c1)c1ccc(F)cc1` (stereo not given), the “activity, negative = inhibition” value is 29.3%.
As to `O=C1NC(=O)N(c2ccccc2)C(=O)/C1=C/c1ccc([N+](=O)[O-])s1`, the Potency was 11.2 µM (active).
Turning to `O=C(NCc1cccs1)c1ccc(Br)o1`, the “activity, negative = inhibition” value is 21.2%.
In the case of `Cc1nnc(NCc2ccccc2)c2c1nnn2Cc1ccc(F)cc1`, the “activity, negative = inhibition” value is 51.9%.
In the case of `CC(=O)c1ccc(OC(=O)N2CCOCC2)cc1`, the “activity, negative = inhibition” value was 57.7%.
For `COc1cc([C@@H]2c3cc4c(cc3[C@H](OC(C)=O)[C@H]3COC(=O)[C@H]23)OCO4)cc(OC)c1OC`, the “activity, negative = inhibition” value was 10.4%.
Turning to `c1csc(-c2nnc(COc3ccc4c(c3)OCO4)o2)c1`, the “activity, negative = inhibition” value is 108%.
Still for that read-out and setting: the same measure for `CNCC[C@H](Oc1ccc(C(F)(F)F)cc1)c1ccccc1`: -5.09% [at 58.9 µM].
Consider `CCc1ccccc1NC(=O)c1sc2nc3c(cc2c1N)CN(Cc1ccccc1)CC3`, for which the “activity, negative = inhibition” value was 31.7%.
As for `CC(C)(C)c1ccc(CN2C(=O)CN=C(c3ccccc3)c3ccccc32)cc1`, the “activity, negative = inhibition” value is -3.92%.
For the compound `O=c1c2ccccc2nc(/C=C/c2ccc(F)cc2)n1-c1ccccc1O`, the “activity, negative = inhibition” value was 145%.
Regarding `CCCCN1C2CCC1CC(OC(c1ccc(F)cc1)c1ccc(F)cc1)C2` (stereo not given), the “activity, negative = inhibition” value is 4.09% [at 58.9 µM].
With `CCN(CC)C(=O)Oc1ccc(Br)cc1C(=O)Nc1ccc(F)c(Cl)c1`, the “activity, negative = inhibition” value is 100%.
On to `O=C1c2ccccc2NC(c2ccccc2O)N1NS(=O)(=O)c1ccccc1` (stereo not given), for which the “activity, negative = inhibition” value was 34.4%.
As to `O=C(C1CCN(S(=O)(=O)c2ccc(Br)s2)CC1)N1CCN(c2ccccc2)CC1`, the Potency result is “inactive”.
For the compound `Cc1ccc(NC(=O)O/N=C/c2cccc([N+](=O)[O-])c2)cc1`, the “activity, negative = inhibition” value was 55.3%.
With `Cn1c(=O)oc2cc(S(=O)(=O)N3CCC(C(=O)Nc4ccc(OC(F)(F)F)cc4)CC3)ccc21`, the “activity, negative = inhibition” value was 49.5%.
